The values below come from PubChem BioAssay AID652054 (National Center for Advancing Translational Sciences (NCATS), 2013).

SMILES strings stand for the structures. The whole screen tested about 360,000 compounds, of which about 9,100 (2.5%) were called active. Roughly 4% stayed inconclusive and do not appear here. The list comes from a sample in which actives are over-represented; it also holds similar structures and randomly drawn compounds. Values without a mark were called inactive. Rule as the data show it: active = max response below about -50%; inconclusive = no clear call, values can overlap the other calls; inactive = above that.
% is scaled to controls: 0 for no effect and ±100 for the full control effect.

Sequence of D(3) dopamine receptor (Homo sapiens) (P35462 whole entry, looked up): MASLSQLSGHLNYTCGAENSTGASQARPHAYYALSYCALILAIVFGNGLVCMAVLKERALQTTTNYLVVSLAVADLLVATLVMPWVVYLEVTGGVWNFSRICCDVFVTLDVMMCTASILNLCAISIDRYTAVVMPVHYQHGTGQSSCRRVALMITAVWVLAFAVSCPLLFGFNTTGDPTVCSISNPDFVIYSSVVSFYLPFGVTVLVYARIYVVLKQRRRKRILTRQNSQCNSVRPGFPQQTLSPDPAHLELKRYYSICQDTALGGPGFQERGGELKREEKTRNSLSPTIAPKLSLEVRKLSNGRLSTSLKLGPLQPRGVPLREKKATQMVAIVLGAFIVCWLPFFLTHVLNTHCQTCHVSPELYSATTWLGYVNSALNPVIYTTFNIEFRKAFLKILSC

The target of this assay is D(3) dopamine receptor (Homo sapiens) (UniProt P35462). In words: qHTS of D3 Dopamine Receptor Antagonist: qHTS. The conditions noted are these: D3R cells, DiscoveRx beta-arrestin luminescence, antagonist mode; hits give low values. Put shortly:
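Cells expressing the human receptor were seeded at 1500 cells/well, incubated overnight at 37 degrees C in 5% CO2, then exposed to library compounds with dopamine controls for 90 minutes at 37 degrees C before luminescent detection.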
A general note: qHTS replaces the single test concentration by a dilution series.
Take `CC(C)(COC(=O)Nc1ccccc1)COC(=O)Nc1ccccc1`: the max response, negative = inhibition is -25.8%. Take `CCOC(=O)N1CCN(C(=O)c2ccccc2N(Cc2ccccc2)S(=O)(=O)c2ccc(OC)cc2)CC1`: the max response, negative = inhibition is -17.6%. For `CCc1nc2c(OCc3ccc(Cl)cc3Cl)cccn2c1N(C)C(=O)C(C)C`, the max response, negative = inhibition is -27.6%. With `O=C(NCCN1CCOCC1)C1CCN(S(=O)(=O)c2ccccc2)CC1` the figure was 31.8%; with `CCOC(=O)[C@]12CCCC=C1N(CCC1=CCCCC1)C(=O)[C@H](CC(=O)NCCCOC)C2`, 7.2%; with `COCCNC(=O)C1CCCN(Cc2ccccc2Cl)CC1` (centres undefined), 57.8%. Consider `COc1ccc(-c2cc(=O)oc3cc(OCC(=O)N(C)C4CCS(=O)(=O)C4)ccc23)cc1` (centres undefined), for which the max response, negative = inhibition is -51.8% (active).

For the molecule `C[C@@H]1CCCCO[C@H](CN(C)Cc2ccccc2)[C@@H](C)CN([C@H](C)CO)C(=O)c2cc(NS(=O)(=O)c3ccc(Cl)cc3)ccc2O1`, the max response, negative = inhibition is -0.783%. As to `CC1(C(=O)NS(=O)(=O)Cc2cccc(Cl)c2)CCN1C(=O)Cc1ccc(Cl)cc1Cl` (centres undefined), the max response, negative = inhibition was 5.64%.

With `CN(C)CCNC(=O)Nc1cccc(Cl)c1Cl`, the max response, negative = inhibition is -70.3% (active). Consider `O=C1[C@H]2[C@@H](c3ccc(F)cc3)N3C(=O)N(c4ccc(C(F)(F)F)cc4)C(=O)[C@@]3(Cc3ccccc3)[C@H]2C(=O)N1C1CCCCC1`, for which the max response, negative = inhibition was -13.4%. With `CCC(=O)N1CCC(C)(C(=O)Nc2cc(OC)c(OC)c(OC)c2)C1` (centres undefined), the max response, negative = inhibition was 16.4%. Regarding `COc1ccc(S(=O)(=O)Nc2ccc3cn[nH]c3c2)cc1[N+](=O)[O-]`, the max response, negative = inhibition is -18.8%.

As to `CCOC(=O)N1CCN(CCC(=O)Nc2cc(OC)ccc2OC)CC1`, the max response, negative = inhibition is 2%. As to `CCC(c1nnnn1-c1ccc2c(c1)OCCO2)N1CCN(c2ccc(C(F)(F)F)cn2)CC1` (centres undefined), the max response, negative = inhibition was 4.77%.

Regarding `COc1ccccc1CN1CCCC(N2CCN(c3ccc(F)cc3)CC2)C1` (centres undefined), the max response, negative = inhibition was 4.28%. For the molecule `CCCC(c1nnnn1C(C)(C)C)N1CCN(Cc2ccccc2)CC1` (centres undefined), the max response, negative = inhibition is -5.41%. Then `COc1ccc(N2CCN(Cc3nnc(-c4ccccc4)o3)CC2)cc1`, with 11.3%; and `Cc1cc2nc(-c3ccc(Cl)cc3)c(Cc3cccc(F)c3)n2c(C)c1Br`, with 0%; and `O=C(CCCN1CCc2[nH]c3ccc(F)cc3c2C1)c1ccc(F)cc1`, with -89.2% (active). As to `CCCCc1nc2ccc(F)cc2cc1C`, the max response, negative = inhibition was 20.6%. `COc1ccc(-c2nc(CS(=O)CC(=O)NCc3ccccc3)c(C)o2)cc1OC` (centres undefined): the max response, negative = inhibition was -17%. As for `COc1ccc(S(=O)(=O)/N=C2\C=C(NS(=O)(=O)c3ccccc3)C(=O)c3ccccc32)cc1`, the max response, negative = inhibition is -59.6% (active). Take `CCC(C(=O)NC1CCCC1)N(C(=O)Cn1nnc(-c2ccc(C)o2)n1)c1ccc(OC)c(OC)c1` (centres undefined): the max response, negative = inhibition was 8.45%.

With `Cc1ccc(NC(=S)N(CCN2CCCCC2)Cc2ccco2)cc1C`, the max response, negative = inhibition is -70.4% (active). With `O=C(Nc1ccc(Cl)c(C(F)(F)F)c1)C1Cc2c(-c3ccccc3Oc3ccccc3)ccnc2O1` (centres undefined), the max response, negative = inhibition was 0%. With `COC(=O)C[C@@H]1C=C[C@@H](NC(=O)c2cccnc2)[C@@H](CO)O1` the figure was -2.19%; with `CC1(C)Cc2ccccc2-c2nc(CN3CCOCC3)[nH]c(=O)c21`, 8.19%; with `Cc1nc2c(OCc3ccc(Cl)cc3Cl)cccn2c1N(C)CC1CC1`, -58.1% (active). As to `O=C(/C(=C/c1cccc(Cl)c1)c1nc2ccccc2[nH]1)c1ccccc1`, the max response, negative = inhibition is -87.4% (active). With `O=C(NC(=O)c1ccccc1)Nc1ccccc1O` the figure was -13.1%; with `O=C(NCc1ccc(F)cc1)c1cc(C2CCCCN2C(=O)C2CCCCC2)on1` (centres undefined), 2.42%. With `COC(=O)c1ccc(CN2C(=O)C(Cc3ccccc3)ON=C2c2ncccc2C)o1` (centres undefined) the figure was 14.2%; with `Cc1ccc(-c2nnc(CN3CCN(C)CC3)o2)cc1`, 0%; with `Cc1cccc(N(C)C(=O)c2cc3c(=O)[nH]c4ccc(C)cc4c3s2)c1`, -15.8%. As for `CCOC(=O)C1CCN(C(=O)Nc2ccc(Cl)cc2)CC1`, the max response, negative = inhibition is 0%. With `O=C(c1ccc(Br)o1)N1CCN(CCOc2ccccc2)CC1` the figure was 27.8%; with `Cc1ccccc1-c1nc(NC(C)C)nc2cc(-c3ccccc3)sc12`, 21.7%; with `COc1ccc(NC(=O)CCCOc2ccc(C(C)=O)cc2)cc1S(=O)(=O)N1CCCCC1`, -5.42%. With `CCOc1ccc(CN2CCN(CCCc3ccccc3)C(CCO)C2)cc1` (centres undefined) the figure was -25.6%; with `CCc1ccc(OCC(O)CN2CCN(CCO)CC2)cc1` (centres undefined), 18.7%; with `CC(=O)Nc1c(-c2ccc(C)cc2)nc2ccc(Cl)cn12`, -4.26%. With `CCN(CC)CCNC(=O)c1ccc(NS(=O)(=O)c2ccc3c(c2)OCCO3)cc1`, the max response, negative = inhibition is 2.66%. Then `CC1CCCCN1S(=O)(=O)c1ccc(S(=O)(=O)N(CC(=O)Nc2ccccc2)Cc2cccs2)cc1` (centres undefined), with 28.7%.

`CC(=O)Nc1ccc(CN2CCN(Cc3ccc(F)c(F)c3)C(CCO)C2)cc1` (centres undefined): the max response, negative = inhibition is 7.18%. With `Nc1nc(CSc2nnnn2-c2ccccc2)nc(Nc2ccccc2)n1` the figure was 16%.

Turning to `CC1(C(=O)Nc2cccc(Oc3ccccc3)c2)CCN1Cc1ccccc1Cl` (centres undefined), the max response, negative = inhibition was 11.7%. Then `O=C(N[C@H]1CC[C@H](CC(=O)N2CCCCC2)O[C@@H]1CO)c1cccc(F)c1`, with 1.98%; and `Clc1nc(NC2CCCC2)nc(N2CCOCC2)n1`, with 16.5%. Then `c1ccc(-c2cnc(CN3CCN(c4ccccc4)CC3)o2)cc1`, with -58.1% (active). Regarding `C[C@H]1CN([C@@H](C)CO)C(=O)CCCn2nncc2CO[C@@H]1CN(C)Cc1ccc(Oc2ccccc2)cc1`, the max response, negative = inhibition is -10.5%.

Consider `Cc1ccc(S(=O)(=O)N[C@H]2CCC[C@@H]2O)cc1`, for which the max response, negative = inhibition was -12.4%. Turning to `COc1cccc(-c2cnc3c(NC(C)=O)cc(-c4cccc(NC(C)=O)c4)cn23)c1`, the max response, negative = inhibition is 43.1%. On to `S=C(Nc1ccc(Br)cc1)NC1CCN(Cc2ccccc2)CC1`, for which the max response, negative = inhibition was -58.1% (active).
